Assay results reported in PubChem BioAssay (NCI).
About 79,000 compounds went through this panel and 15% of them were active in at least one assay; those are over-represented in the sample as a whole. Values without a mark were called inactive. Cut-off read from the data, not from the text of the source: active = growth inhibition above about 70%; inactive = the rest.

Test: NCI Yeast Anticancer Drug Screen. Data for the sgs1 mgt1 strain (AID 161);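 note: 0% = growth of cultures given vehicle only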
Conditions: S. cerevisiae sgs1 mgt1 strain, at 50.0 µM, hits give high values
How it was run: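 Growth of a repair-deficient yeast mutant was monitored after compound treatment and expressed as inhibition relative to vehicle-treated cultures.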

| Structure (SMILES) | growth inhibition [%] |
| --- | --- |
| CCCCCN1C(=O)N=NC1=S | 19.2 |
| CCOC(=O)NC(=O)c1cn(CCCOC(=O)CCCCCCCCCCC(=O)OCCCn2cc(C(=O)NC(=O)OCC)c(=O)n(C)c2=O)c(=O)n(C)c1=O | -24.6 |
| Cc1cc2[nH]c3ccccc3n2c(=O)c1N=Nc1ccccc1 | 9.75 |
| COc1c(OC2OC(CO)C(O)C(O)C2O)cc2occ(-c3ccc4c(c3)OCO4)c(=O)c2c1O (stereo not drawn) | -10 |
| [O-][N+](=Nc1ccccc1Cl)c1ccccc1Cl | 62.7 |
| O=C(c1ccccc1)c1cccc2c1ccc1ccccc12 | 38.3 |
| CC1(O)Oc2c(cc(C(C)(C)C)cc2C(C)(C)C)C1=O (stereo not drawn) | 18.2 |
| [Mn+2].[NH-]CC(=O)NC(Cc1ccccc1)C(=O)O.[NH-]CC(=O)NC(Cc1ccccc1)C(=O)O (stereo not drawn) | -10.7 |
| CCCc1ccccc1[N+](=O)[O-] | -10.5 |
| c1csc(-c2cc(-c3ccsc3)c(-c3cccs3)s2)c1 | -33.4 |
| NC(=O)c1cccnc1 | 5.1 |
| Cc1ccc([N+](=O)[O-])cc1N=C=O | -31.1 |
| CC1=NNC(c2ccco2)C1 (stereo not drawn) | 12.8 |
| CCOC(=O)c1nc2c(Cl)c3ncccc3cc2[nH]c1=O | 20.8 |
| COc1ccccc1C(=O)N/N=C/c1ccccc1Cl | 32.4 |
| C=C(CC/C=C\CO)[Si](C)(C)C | 1.05 |
| C=C(S(=O)(=O)CC)S(=O)(=O)CC | -3.8 |
| Cc1ccc2cccc(N)c2n1 | -8 |
